SMILES strings stand for the structures. Inconclusive results are not listed. Entries that show only a call come without a potency. Calls of active or inactive are those of the source. Calls come from the whole dose curve; as a rule, active = well fitted cell-killing curve with a large enough effect; inconclusive = small, poorly fitted or top-dose-only effect; inactive = flat fitted curve, though single readings scatter.
Potency is the fitted concentration of half-maximal effect.

The nature of the assay: Cell Viability - H-4-II-E (AID 543). Note: nearly all actives have a fitted effect of over 35% in size. The following applies: H-4-II-E rat hepatoma viability; series mostly up to 92.2 µM. The text has this: NIH Chemical Genomics Center [NCGC]
NIH Molecular Libraries Screening Centers Network [MLSCN]
National Institutes of Environmental Health Sciences [NIEHS]
National Toxicology Program [NTP]
We have developed a 1536-well cell-based assay for quantitative high throughput screening (qHTS) against a number of cell lines to determine in vitro cytotoxicity of small molecules. This particular assay uses the H-4-II-E cell line which is derived from rat hepatoma.
NCGC Assay Protocol Summary:
The CellTiter-Glo luminescent cell viability assay (Promega) is a homogeneous method to measure the number of viable cells in culture. The end point readout of this assay is based on quantitation of intracellular ATP, an indicator of metabolic activity, using the luciferase reaction. Luciferase catalyzes the oxidation of beetle Luciferin to oxyluciferin and light in the presence of ATP. The luminescent signal is proportional to amount of ATP present.
Using the CellTiter-Glo luminescent cell viability assay, the amount of cellular ATP was measured in the H-4-II-E cell line with complete culture medium following compound treatment for 40 hours. The assay was performed in opaque white Kalypsys 1536-well plates. In the screen, tamoxifen and doxorubicin were used as positive controls. Library compounds were measured for their ability to cause acute toxicity in the cell line, as reflected by a decrease in intracellular ATP levels, in a concentration-dependent manner. […] AC50 values were determined from concentration-response data modeled with the standard Hill equation.
qHTS protocol fo CellTiter Glo H-4-II-E cellular assay
[Step] [Parameter] [Value] [Description]
1. Reagent; 5 uL; 1500 H-4-II-E cells/well
2. Time; 5 hr; 37 °C incubation
4. Controls; 23 nL; Tamoxifen 0.34 uM to 100 uM & Doxorubicin 0.02 nM to 100 uM
5. Time; 40 hr; 37 °C incubation
6. Reagent; 5 uL; CellTiter Glo reagent
7. Time; 20 min; Room Temperature
8. Detection; Luminescence; Viewlux plate reader
Keywords: cell viability, cytotoxicity, H-4-II-E cell line, luminescence, NTPHTS, NTPHTS_NCGC, NIEHS, EPA, DSSTox, MLSMR, MLSCN, NIH Roadmap, qHTS, NCGC
With `CCCCCOC(=O)c1ccccc1C(=O)OCCCCC`, the Potency result is “inactive”.
The same measure for `BrC(Br)Br`: “inactive”; for `C=CC(=O)OCC(C)C`: “inactive”; for `CN(C)c1ccc(N)cc1`: 50.1 µM (active).
The same measure for `Nc1ccc(Cl)c(Cl)c1`: “inactive”; for `Nc1cccc2ccccc12`: “inactive”; for `C=CC=O`: “inactive”.
Then `CCBr`, with “inactive”; and `CC(C)C#N`, with “inactive”; and `CCC[N+](=O)[O-]`, with “inactive”.
As to `N#CCCCCC#N`, the Potency entry is “inactive”.
The same measure for `CC(C)(Cl)Cl`: “inactive”; for `CC(=O)[O-].CC(=O)[O-].CC(=O)[O-].[Cr+3]`: “inactive”; for `O=P(OCCCl)(OCCCl)OCCCl`: “inactive”.
The same measure for `OCCBr`: “inactive”; for `CCOP(=S)(OCC)SCCSCC`: “inactive”.
Then `c1ccc2c(c1)CCNC2`, with “inactive”.
With `ClCc1ccccn1`, the Potency result was “inactive”.
The same measure for `ClC(Br)Br`: “inactive”.
The same measure for `C=C(Cl)CCl`: “inactive”; for `CC(C)CON=O`: “inactive”.
The same measure for `CCN(CC)CCO`: “inactive”; for `CC(Cl)(Cl)Cl`: “inactive”; for `CNC(=O)O/N=C/C(C)(C)S(C)=O` (stereo not given): “inactive”.
With `NNC(N)=S`, the Potency entry is “inactive”.
Then `Cc1cnc[nH]1`, with “inactive”; and `CC(=O)CCC(C)=O`, with “inactive”.
For the molecule `S=c1[nH]c2ccccc2[nH]1`, the Potency result was “inactive”.
Take `Nc1cc(Cl)cc(C(=O)O)c1Cl`: the Potency entry is “inactive”.
The same measure for `N#C/C(N)=C(/N)C#N`: “inactive”; for `CCOC(=O)C1OC1(C)c1ccccc1` (stereo not given): “inactive”.
Then `ClCCCCl`, with “inactive”; and `NC1CCC(CC2CCC(N)CC2)CC1` (stereo not given), with “inactive”.
With `N#C/C=C/C#N`, the Potency was 50.1 µM (active).
Then `[O-][Cl+]O`, with “inactive”.
The same measure for `C=C(C)CCl`: “inactive”; for `ClCCOCCCl`: “inactive”.
The same measure for `COc1c(C(C)(C)C)cc([N+](=O)[O-])c(C)c1[N+](=O)[O-]`: “inactive”.
With `Cc1ccc2c(C)cccc2c1`, the Potency result was “inactive”.
Take `c1ccoc1`: the Potency result is “inactive”.

The record behind these values is PubChem BioAssay (NCATS).
